Assay results taken from PubChem BioAssay (NCATS).
Records with an inconclusive call do not appear. Activity calls are given as the source filed them. Calls follow the shape of the dose curve; as a rule, active = well fitted inhibition curve with a large enough effect; inconclusive = small, poorly fitted or top-dose-only effect; inactive = flat fitted curve, though single readings scatter.

Molecular target: Calcium and integrin-binding protein 1 (Homo sapiens) (UniProt Q99828)
Assay: Primary qHTS for Identification of Calcium Integrin Binding Protein 1 (CIB1) Competitor (AID 1508620);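 also: GST tagged CIB1 binding a fluorescein labelled alphaIIb integrin peptide tracer; top concentration of the series differs between compounds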
Conditions: CIB1-GST / FITC-alphaIIb peptide fluorescence polarization; series mostly up to 114 µM; activity change, negative = inhibition: at the top concentration
How it was run: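 CIB1-GST (1 uM final) and compound incubated 15 min at room temperature before adding FITC-alphaIIb peptide tracer (100 nM final). Competition for binding read by fluorescence polarization (ex 480, em 540) after another 15 min at room temperature.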
% is scaled to controls: 0 for no effect and ±100 for the full control effect.

Sequence of Calcium and integrin-binding protein 1 (Homo sapiens) (Q99828 whole entry, looked up): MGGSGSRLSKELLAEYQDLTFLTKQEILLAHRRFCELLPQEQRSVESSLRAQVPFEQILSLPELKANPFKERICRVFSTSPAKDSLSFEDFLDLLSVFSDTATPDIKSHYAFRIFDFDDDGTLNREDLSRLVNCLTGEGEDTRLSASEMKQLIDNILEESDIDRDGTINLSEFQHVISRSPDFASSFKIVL

SMILES | activity change, negative = inhibition
COc1ccc(Cn2ncc3c4sc(C)cc4n(C)c3c2=O)cc1 | 0.153% (inactive)
COC(=O)c1ccc(O)c2ncc(NC3CCNCC3)cc12 | -22.8% (inactive)
Cc1cc(C)nc(NC(=S)N2CCN(c3nc(C)cnc3C)CC2)c1 | 1.5% (inactive)
Nc1ccc(S(=O)(=O)N2CCCN(S(=O)(=O)c3ccc4c(c3)OCCO4)CC2)cc1 | 3.56% (inactive)
O=C(CCc1ccccc1Br)NCCc1nc2ccccc2[nH]1 | 0.113% (inactive)
COc1ccc(C2c3c(n(CCCc4ccccc4)cnc3=N)Oc3ccc4ccccc4c32)cc1OC (stereo not drawn) | 1.98% (inactive)
N#Cc1ccccc1-c1csc(N2CCC(C(N)=O)CC2)n1 | -5.27% (inactive)
Cc1ccc(S(=O)(=O)NC(N)=NCCC[C@@H](N)C(=O)Nc2cc(C(F)(F)F)ccc2Cl)cc1 | -4.65% (inactive)
COc1cc(-c2ccc3ncnc(NCc4cccs4)c3c2)cc(OC)c1OC | -3.42% (inactive)
CN1CCN(c2nnc(NC(=O)Nc3ccc(Cl)c(Cl)c3)s2)CC1 | 1.66% (inactive)
O=C1CCc2cc(S(=O)(=O)Nc3ccc4c(c3)OCCO4)ccc2N1 | 0.261% (inactive)
COc1ccc(-c2csc(N3CCC(C(N)=O)CC3)n2)cc1OC | -2.43% (inactive)
CC(=O)Nc1sc2c(c1-c1cccs1)CCNC2 | 7.78% (inactive)
Cc1cc(NS(=O)(=O)c2ccc(NC(=O)Cc3ccc(Cl)cc3)cc2)no1 | -8.01% (inactive)
O=S1(=O)N=C(Oc2ccc(C(F)(F)F)cc2)c2ccccc21 | 0.595% (inactive)
O=C(Nc1ccccc1)c1cccs1 | 4.01% (inactive)
O=C1c2ccccc2C(=O)N1c1cccc2ncccc12 | -0.712% (inactive)
CS(=O)(=O)Nc1cccc(-c2cc(F)c(S(=O)(=O)N3CCN(S(=O)(=O)c4ccc5c(c4)OCCO5)CC3)cc2F)c1 | -17.9% (inactive)
